The record followed here is PubChem BioAssay AID1745857 (National Center for Advancing Translational Sciences (NCATS), 2022).

In all, about 120,000 compounds went through this assay and about 370 (0.31%) were called active. Inconclusive results (about 4%) are left out. Calls follow the shape of the full dose curve. The list comes from a sample in which actives are over-represented; it also holds similar structures and randomly drawn compounds. Where a call stands in place of a potency, no number is given.
Potency is read from the fitted curve at half-maximal effect.

The nature of this experiment: Primary qHTS Assay for Foot and Mouth Disease Virus Antivirals against NCGC Sytravon and CBC Compound Libraries: Renilla Luciferase Signal. Also: nearly all actives have a fitted effect of over 55% in size. As to conditions: FMDV replicon cells; series mostly up to 57.5 µM. (In general: Quantitative high-throughput screening tests each substance at several concentrations.)
For the molecule `C#CCN([C@H](C(=O)OC)C(C)CC)S(=O)(=O)c1ccccc1Br` (stereo partly drawn), the Potency entry was “inactive”.

For `CCOC(=O)c1ccc(Oc2coc3cc(OC)ccc3c2=O)cc1`, the Potency result was “inactive”.

For the molecule `Cc1cc2nc(/N=C(\N)NC(=O)Cc3ccccc3)nc(C)c2cc1C`, the Potency result was “inactive”.

Turning to `Cc1ccc(N/N=C/C=C/c2ccccc2)cc1Cl`, the Potency result is “inactive”.

For the molecule `COc1ccc(S(=O)(=O)N2CCC(C(=O)NCc3cccnc3)CC2)cc1`, the Potency result is “inactive”.

For `O=C(CCC(=O)c1ccc(Cl)cc1)OCc1ccc(Cl)cc1Cl`, the Potency entry is “inactive”.

Take `O=C(NCc1ccc2c(c1)CCN2C(=O)c1ccccc1)c1ccccc1`: the Potency result is “inactive”.

As to `N#Cc1cn(C2CC2)c(=O)n(Cc2coc(-c3cccc(Cl)c3)n2)c1=O`, the Potency result is “inactive”.

Take `O=S1(=O)c2ccc(N3CCN(Cc4ccccc4F)CC3)cc2Oc2ccccc2CN1Cc1cn(Cc2ccc(Cl)cc2)nn1`: the Potency entry was “inactive”.

`CCOc1ccc(CCNC(=O)C(C)n2nc(C)n3c(cc4sccc43)c2=O)cc1OCC` (stereo not drawn): the Potency entry was “inactive”.

With `O=C1CCSc2c1cccc2C(=O)NCc1ccccc1Cl`, the Potency result is “inactive”.

Regarding `Cc1noc(C)c1S(=O)(=O)N(C)CC(=O)Nc1ccc(C(C)(C)C)cc1`, the Potency entry was “inactive”.

`C=C(C)CN1CCN(c2oc(C3CC3)nc2C#N)CC1`: the Potency result is “inactive”.

On to `COCCn1c(SCc2cc(C)ccc2OC)nnc1-c1ccccc1`, for which the Potency result is “inactive”.

Regarding `Cc1cccc2nc(-c3ccc(N4CCOCC4)cc3)c(Nc3ccc4c(c3)OCCO4)n12`, the Potency entry is “inactive”.

`CC(C)COc1ccc(/C=C(\C#N)C(=O)Nc2ccccc2C(=O)O)cc1`: the Potency result is “inactive”.

For `COc1cccc(CNC(=O)C2CCC(CNS(=O)(=O)c3cccs3)CC2)c1` (stereo not drawn), the Potency result was “inactive”.

On to `CC1(C)CC(=O)C2=C(C1)N(Cc1ccccc1)C(CCC1CCCCC1)=NC2(C(F)(F)F)C(F)(F)F`, for which the Potency entry is “inactive”.

For the molecule `COC(=O)c1[nH]c2ccc(F)cc2c1NC(=O)CCN1CCC(C)CC1`, the Potency result is “inactive”.

Regarding `O=C(CN1CCCC(C(F)(F)F)C1)Nc1cccc2ncccc12` (stereo not drawn), the Potency entry is “inactive”.

Regarding `COc1ccc(CNC(=O)NCc2noc3ccc(C)cc23)cc1`, the Potency entry was “inactive”.

Consider `Cn1c(=O)c2nc(SCC(=O)NCc3ccc(Cl)cc3)n(C)c2n(C)c1=O`, for which the Potency entry is “inactive”.

As to `CC(C)Oc1ccc(C(O)(CC[N+](C)(C)C)C2CCCCC2)cc1` (stereo not drawn), the Potency result is “inactive”.

`Cc1ccc(C(=O)O)cc1S(N)(=O)=O`: the Potency entry is “inactive”.

Consider `CC(CC(=O)Nc1ccc(O)cc1)(C(=O)O)c1ccccc1` (stereo not drawn), for which the Potency entry is “inactive”.

Consider `Cc1cc(C(C)(C)C)cc(C)c1CCNC(=O)c1ccc(NC(=O)CC#N)cc1`, for which the activity change, negative = inhibition was -11.7% [at 1.06 µM] (inactive).

Take `CC(C)Sc1c(C(C)C)cnc2c1c(=O)n(C)c(=O)n2C`: the Potency entry was “inactive”.

With `O=C(CC1(O)C(=O)N(CN2CCOCC2)c2ccccc21)c1ccc2ccccc2c1` (stereo not drawn), the Potency result was “inactive”.

With `CCOCCCNc1oc(-c2ccc(S(=O)(=O)N(C)C)cc2)nc1C#N`, the Potency result is “inactive”.

Consider `Cc1c(C)[n+](=O)c2cc(F)c(F)cc2n1[O-]`, for which the Potency result is “inactive”.

As for `O=C(CNS(=O)(=O)c1cccs1)N1CCN(c2ccccc2Cl)CC1`, the Potency entry was “inactive”.

Take `O=C(COc1ccccc1)NCc1ccc2c(c1)CCN2C(=O)c1ccc(F)cc1`: the Potency entry was “inactive”.

Take `COc1c(C)cccc1C(=O)Nc1cccc2ncccc12`: the Potency result is “inactive”.

In the case of `Cc1ccc(-c2noc(Cn3cnc(C#N)n3)n2)cc1F`, the Potency entry is “inactive”.

In the case of `O=C(Cc1c[nH]c2ccccc12)N1CCN(C(=O)c2ccccc2)CC1`, the Potency entry is “inactive”.

For `COCCNC(=O)COc1cc(O)c2c(=O)cc(-c3ccccc3)oc2c1`, the Potency entry was “inactive”.

With `CN(C(N)=NC(=O)/C=C/c1ccccc1)C(C#Cc1ccccc1)Cc1ccccc1` (stereo not drawn), the Potency result was “inactive”.

For the molecule `COC1CC(OC2CCC3(C=O)[C@H]4CCC5(C)C(C6=CC(=O)OC6)CCC5(O)[C@@H]4CCC3(O)C2)OC(C)C1O` (stereo partly drawn), the Potency is 0.398 µM (active).

Regarding `COc1ccc(/C=C/c2ccc3cccc(O)c3n2)cc1OC`, the Potency entry is “inactive”.

Regarding `COc1cc(C(=O)Oc2c(C)cccc2C)cc(Cl)c1OC(C)C`, the activity change, negative = inhibition is -5.15% [at 1.06 µM] (inactive).

`Cc1ccc(NC(=O)Cn2cc(/C=C3\NC(=O)NC3=O)c3ccccc32)cc1`: the Potency entry is “inactive”.

In the case of `Cc1ccccc1Cn1nc(C)c(NC(=O)c2cc(-c3ccc(F)cc3)on2)c1C`, the Potency entry was “inactive”.

As for `O=C(NCCc1ccc(F)cc1)c1[nH]c2ccccc2c1Cl`, the Potency result was “inactive”.

For the molecule `Fc1cc(CSc2nncn2C2CC2)c2ncccc2c1`, the Potency result is “inactive”.

Turning to `CN(C)S(=O)(=O)c1cccc(C(=O)Nc2cccc(Oc3ccccc3)c2)c1`, the Potency result is “inactive”.

Consider `COC(=O)Cc1csc(NC(=O)Cc2c(C)c3ccc(OC)cc3oc2=O)n1`, for which the Potency result is “inactive”.

As for `COC(=O)COc1ccc2c(C)c(CC(=O)OC)c(=O)oc2c1C`, the Potency entry is “inactive”.

Regarding `Cc1cccc(NC(=O)CN2CCCN(c3ncc(C(F)(F)F)cc3Cl)CC2)c1`, the Potency entry was “inactive”.

Regarding `COC(=O)CNC(=O)c1cc2occc2n1Cc1ccccc1`, the Potency result was “inactive”.

Turning to `CCN(C(=O)Cn1c(CN2CCOCC2)nc2ccccc21)c1ccccc1`, the Potency entry was “inactive”.

On to `CN(C)C(CNC(=O)Cc1n[nH]c(=O)c2ccccc12)Cc1ccccc1` (stereo not drawn), for which the Potency entry was “inactive”.

For the molecule `CCc1cccc(NC(=O)c2ccc3c(c2)NC(=O)CS3)c1`, the Potency entry is “inactive”.

Turning to `CCOC(=O)c1cnc(Nc2ccccc2)c2ccccc12`, the Potency result is “inactive”.

As for `COC(=O)c1ccc(C(=O)NCc2ccccc2C)cc1`, the Potency result was “inactive”.

For the molecule `Nc1nccnc1C(=O)NCc1ccnc(Oc2ccccc2)c1`, the Potency was 31.6 µM (active).

Turning to `CCOC(=O)c1ccccc1NC(=O)COC(=O)c1ccc2c(c1)NC(=O)C(C)S2` (stereo not drawn), the Potency entry was “inactive”.

In the case of `Cc1cnc(NC(=O)CNC(=O)c2ccoc2)s1`, the Potency result is “inactive”.

Regarding `O=C(NCC1CC1)c1cc(-c2ccncc2)nc2ccccc12`, the Potency entry was “inactive”.

On to `Fc1cccc(-c2nc(COc3ccc4ccc(C(F)(F)F)nc4c3)co2)c1`, for which the Potency entry is “inactive”.

On to `CCOC(=O)CN1C(C(=O)c2ccccc2)=C(OC(=O)CC)c2ccccc2S1(=O)=O`, for which the Potency entry was “inactive”.

`CCOc1cccc2c(C)nc(Nc3nc(CSc4ccc(C)cc4)cc(=O)[nH]3)nc12`: the Potency result is “inactive”.

On to `CCC(C)NC(=O)CSc1ncc(-c2cccc(Br)c2)o1` (stereo not drawn), for which the Potency result is “inactive”.

Consider `Cc1cccc(CN2CCN(Cc3cc(=O)oc4c(C)c(O)ccc34)CC2)c1`, for which the Potency is 20 µM (active).

Turning to `COc1ccc(NC(=O)c2cccc(-n3cccc3)c2)c(OC)c1`, the Potency result is “inactive”.

In the case of `CC(C)NC(=O)CN1CCCN(C(=O)c2cc3ccccc3n2C)CC1`, the Potency result is “inactive”.

With `COc1ccc(OC)c(C(O)c2nc3ccccc3n2C)c1` (stereo not drawn), the Potency result is “inactive”.

As to `Cc1nn(Cc2ccc(F)cc2)c(C)c1NC(=O)c1cc(CC(C)C)on1`, the Potency was 25.1 µM (active).

On to `COc1ccc(Nc2nc(-c3ccc(NC(C)=O)cc3)cs2)cc1`, for which the Potency entry is “inactive”.

For the molecule `CC(NCc1cccs1)C12CC3CC(CC(C3)C1)C2` (stereo not drawn), the Potency result was “inactive”.

In the case of `CCC(C)NCCC(c1ccccc1)c1ccc(C)c(C)c1O` (stereo not drawn), the Potency entry is “inactive”.

With `COc1ccc2cc(CNC(=O)c3nccnc3N)ccc2c1`, the Potency is 22.4 µM (active).

`Cc1ccc(C)c(NC(NC(=O)c2cccc(Cl)c2)C(Cl)(Cl)Cl)c1` (stereo not drawn): the Potency result was “inactive”.

`O=C(Cc1ccc(F)cc1)Nc1c(NC2CCCCC2)c2ccccc2oc1=O`: the Potency entry is “inactive”.

On to `O=C(OCc1cccnc1)c1nn(Cc2ccccc2)c(=O)c2ccccc12`, for which the Potency result is “inactive”.

`O=C(CC(=O)c1ccc(F)cc1)c1ccc(F)cc1`: the Potency result is “inactive”.

Consider `COc1ccc(C(=O)/C(=C/c2ccncc2)c2nc3ccccc3o2)cc1OC`, for which the Potency was 15.8 µM (active).

Turning to `CC1CC1C(=O)Nc1ccc2c(c1)CCC2` (stereo not drawn), the Potency entry was “inactive”.

In the case of `Cc1sc2nc(CN3CCOCC3)nc(N(C)CC(=O)Nc3ccc(F)cc3)c2c1C`, the Potency entry is “inactive”.

As to `c1ccc(N2CCN(c3nc(N4CCCCC4)nc4nccnc34)CC2)cc1`, the Potency result is “inactive”.

As for `O=C(NC1CCCCC1)c1ccc2c(c1)N(Cc1ccc(Cl)cc1)C(=O)c1ccccc1S2=O` (stereo not drawn), the Potency result is “inactive”.

As for `CCN(CC)CCCNC(=O)C(=O)Nc1cccc2[nH]ccc12`, the Potency entry is “inactive”.

Turning to `CCOc1ccccc1NC(=O)N1CCC2(CC1)c1cccn1-c1ccc(C)cc1N2CC`, the Potency result is “inactive”.

Take `NS(=O)(=O)c1ccc(NC(=O)COc2ncnc3ccc(Br)cc23)cc1`: the Potency result is “inactive”.

In the case of `Cn1c(=O)c2c(ncn2CC(=O)NCCc2cccc(F)c2)n(C)c1=O`, the Potency entry is “inactive”.

As for `CS(=O)(=O)N(CC(=O)N1CCc2ccccc2C1)c1cc(C(F)(F)F)ccc1Cl`, the Potency result was “inactive”.

For the molecule `O=C1c2ccccc2NC(c2cnc3ccccc3n2)N1c1ccc(F)cc1` (stereo not drawn), the Potency entry is “inactive”.

With `CCN1C(=O)c2ccccc2S(=O)c2ccc(C(=O)NCc3ccc(F)cc3)cc21` (stereo not drawn), the Potency entry was “inactive”.

With `COc1ccc(Br)cc1COc1ccc(C#N)cc1`, the Potency entry is “inactive”.

`O=C(COc1ncnc2ccccc12)Nc1ccccc1Cl`: the Potency result was “inactive”.

On to `N#Cc1ccccc1COC(=O)c1ccccc1NCCO`, for which the Potency result is “inactive”.

As for `Cc1ccc(NCc2cc3ccc(C)cc3[nH]c2=O)c(C)c1`, the Potency result was “inactive”.

Regarding `O=C(CSc1ccc2c(c1)OCCCO2)NC(c1ccccc1)c1cccs1` (stereo not drawn), the Potency entry was “inactive”.

Turning to `CCn1c(C)cc(C(=O)Cn2nc(C)c(C)c(C#N)c2=O)c1C`, the Potency result is “inactive”.

On to `Cc1ccc(CC(=O)NCc2ccc(COC(C)C)cc2)cc1`, for which the Potency entry is “inactive”.

Regarding `Cc1ccc(-c2csc3c2NC(=O)CC3c2ccc(C)cc2)cc1` (stereo not drawn), the Potency entry is “inactive”.

Consider `CCc1nnsc1C(=O)NC(C)c1cccc(OC(C)C)c1` (stereo not drawn), for which the Potency entry was “inactive”.

`COc1ccc(Nc2nc3ccccc3nc2NS(=O)(=O)c2ccc(OC)cc2)cc1`: the Potency entry was “inactive”.

In the case of `Cc1ncsc1C(=O)NCc1ccc(N2CCCCCC2)nc1`, the Potency was 12.6 µM (active).

Take `COc1ccc(NC(C)=O)cc1NC(=O)/C=C/c1nc2ccccc2o1`: the Potency entry is “inactive”.

On to `CCCOc1ccc(NC(=O)COc2cccc(C)c2C)c2cccnc12`, for which the Potency entry is “inactive”.

Take `CCCCCCCCCOc1ccc(C(=O)c2ccccc2)cc1`: the Potency result is “inactive”.

As for `Cc1nc2cc(NC(C(=O)Nc3ccc(F)cc3)c3ccccc3)ccc2o1` (stereo not drawn), the Potency entry is “inactive”.

Regarding `CC(Oc1ccc(C#N)cc1)C(=O)NC(C1CC1)C1CC1` (stereo not drawn), the Potency result was “inactive”.

Turning to `CCc1ccc(/C=C(\C#N)C(=O)NC2CC2)s1`, the Potency result was “inactive”.

As to `Cc1ccc(CC(=O)N(C)CC(=O)N(CC(C)C)c2c(N)n(CC(C)C)c(=O)[nH]c2=O)cc1C`, the Potency entry was “inactive”.

For `COc1ccc(/C=C/c2nc3ccccc3o2)cc1OCC(C)C`, the Potency entry is “inactive”.

For `O=C(NC(Cc1cccc(F)c1)c1cccc(F)c1)C1CCOCC1` (stereo not drawn), the Potency entry is “inactive”.

As to `COc1ccccc1NC(=O)C(=O)NCC(c1cccnc1)N1CCN(c2ccccc2F)CC1` (stereo not drawn), the Potency entry was “inactive”.
